Compound activity: PubChem, National Center for Advancing Translational Sciences (NCATS)
The entries come from a sample that favours hits as a whole.
FH mod = Identification of activators of human fumarate hydratase by quantitative high-throughput screening. Fumarate hydratase, mitochondrial (Homo sapiens), P07954. FH coupled MDH/diaphorase resazurin fluorescence, 15 min. Potency, µM (titrated, usually from 79.9 µM), hits mostly inhibitors. actives 0.22% (n = 54,000). AID 1347055, 2019; further: the screen sought activators but most active calls are inhibition curves; nearly all actives have a fitted effect of over 45% in size
Target sequence (P07954 whole entry, looked up): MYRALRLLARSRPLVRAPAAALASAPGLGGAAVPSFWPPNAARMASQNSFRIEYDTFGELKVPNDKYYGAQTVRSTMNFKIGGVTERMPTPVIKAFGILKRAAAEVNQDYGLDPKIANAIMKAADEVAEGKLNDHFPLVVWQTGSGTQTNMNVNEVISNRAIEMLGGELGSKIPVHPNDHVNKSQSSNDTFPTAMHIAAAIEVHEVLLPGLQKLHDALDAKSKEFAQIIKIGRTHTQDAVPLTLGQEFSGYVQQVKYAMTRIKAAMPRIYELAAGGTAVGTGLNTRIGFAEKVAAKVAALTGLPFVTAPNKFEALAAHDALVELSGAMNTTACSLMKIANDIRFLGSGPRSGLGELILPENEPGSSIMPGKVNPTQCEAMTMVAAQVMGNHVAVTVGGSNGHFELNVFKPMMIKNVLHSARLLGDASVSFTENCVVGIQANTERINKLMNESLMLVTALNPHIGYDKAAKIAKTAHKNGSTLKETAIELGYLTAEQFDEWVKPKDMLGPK
GALC G270D act = raises human GALC G270D mutant activity in cells; Potency, µM (highest dose often 57.5 µM), most hits filed as activators; 145M-Twi-hGALC-G270D cells (Twitcher mouse brain line with human GALC G270D), HMU-beta-Gal fluorescence, 48 h; AID 1159614; actives 0.1% (n = 45,000); P54803; further: nearly all actives have a fitted effect of over 65% in size
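Mutant human GALC (G270D), stably expressed in a Twitcher mouse brain cell line lacking endogenous GALC, is measured in live-treated cells via 6-hexadecanoylamino-4-methylumbelliferyl-β-galactoside hydrolysis (0.1 mM final, pH 5.2) with fluorescent detection.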
NTMT1 inh = NTMT1 methyltransferase inhibition | Q9BV86 | NTMT1 MTase-Glo SAH luminescence, purified enzyme | Potency, µM (highest dose often 114 µM), most hits filed as inhibitors | actives 2.5% (n = 59,000); further: nearly all actives have a fitted effect of over 65% in size
Target sequence (Q9BV86 whole entry, looked up): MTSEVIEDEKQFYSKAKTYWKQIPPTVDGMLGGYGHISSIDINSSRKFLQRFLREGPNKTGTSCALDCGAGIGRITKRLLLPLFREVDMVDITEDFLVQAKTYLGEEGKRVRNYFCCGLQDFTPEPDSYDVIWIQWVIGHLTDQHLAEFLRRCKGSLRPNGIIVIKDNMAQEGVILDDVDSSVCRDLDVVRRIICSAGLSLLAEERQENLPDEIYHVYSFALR
Sfp qHTS opt = Sfp PPTase inhibition, chemistry optimization; shares compounds with NTMT1 inh; purified Sfp PPTase enzyme activity, qHTS; Potency, µM (top dose mostly 114 µM), most hits filed as inhibitors; actives 78% (n = 230)
HM489 growth = B. subtilis HM489 growth inhibition; shares compounds with NTMT1 inh; B. subtilis HM489 (acpS-) growth, BacTiter-Glo, 5 h; Potency, µM (highest dose often 114 µM), usual class: inhibitors; actives 50% (n = 220)
Sfp gel opt = inhibitors of Bacillus subtilis Sfp PPTase, gel-based followup | shares compounds with NTMT1 inh | purified Sfp PPTase, gel-based product detection | Potency, µM (doses to about 250 µM), hits mostly inhibitors | actives 54% (n = 220) | AID 540355
Sfp inh gel = confirmation of Bacillus subtilis Sfp PPTase inhibitors. purified Sfp PPTase, gel-based product detection. actives 90% (n = 45). shares compounds with NTMT1 inh. AID 602362. Potency, µM (top dose mostly 250 µM), usual class: inhibitors
Sfp inh SAR2 = Sfp phosphopantetheinyl transferase inhibition, SAR round 2. shares compounds with NTMT1 inh. purified Sfp enzyme, PPTase activity, qHTS. Potency, µM (series often up to 57.1 µM), hits mostly inhibitors. actives 87% (n = 230)
hGST ctr = inhibits hGST A1-1 in Sfp inhibitor counter-screen; shares compounds with NTMT1 inh; hGST A1-1 enzyme activity counter-screen, qHTS; Potency, µM (series often up to 114 µM), most hits filed as inhibitors; 55 tested, under 10 active; AID 602391
HSD17B4 inh = counter-screen for HPGD inhibitors: human HSD17B4 inhibition | actives 10% (n = 230) | AID 743187 | purified HSD17B4, estradiol/NAD+, NADH fluorescence | shares compounds with NTMT1 inh | Potency, µM (highest dose often 57.1 µM), most hits filed as inhibitors
ALDH1A1 counter = ALDH1A1 (human) inhibition, HPGD counter-screen; Potency, µM (series often up to 57.1 µM), most hits filed as inhibitors; actives 93% (n = 230); AID 743195; shares compounds with NTMT1 inh; recombinant ALDH1A1, NADH fluorescence, propionaldehyde/NAD+
Large screens that a line does not name were inactive (follow-up assays come after a bar, where shown); ! = not active in a repeat. The call rests on the fitted dose curve; in most records, active means well fitted curve in the direction sought with a large enough effect; inconclusive means small, poorly fitted or top-dose-only effect, or another doubt; inactive means no such curve, though single readings can be large; an effect the other way counts as inactive or inconclusive.

FC(F)(F)c1cccc(N2CCN(C(=S)Nc3cnccn3)CC2)c1	none (no result: FH mod, GALC G270D act, NTMT1 inh) | Sfp qHTS opt inconclusive | HM489 growth inactive | Sfp gel opt 158µM | Sfp inh SAR2 inconclusive | HSD17B4 inh 30µM | ALDH1A1 counter 24µM
CCc1ccc(NC(=O)CSc2nc(C)c(C(=O)Nc3ccc(Cl)cc3)c(-c3ccc(OC)cc3)c2C#N)cc1	none
CC(=O)c1ccc(NC(=O)c2nc(-c3ccccc3)n(-c3ccccc3)n2)cc1	none
FC(F)(F)c1cccc(N2CCN(C(=S)Nc3ccccn3)CC2)c1	none (no result: FH mod, GALC G270D act, NTMT1 inh) | Sfp qHTS opt 2.4µM | HM489 growth 37µM | Sfp gel opt 25µM | Sfp inh SAR2 0.91µM | HSD17B4 inh inactive | ALDH1A1 counter 7.6µM
O=c1oc2ccc3ccccc3c2cc1-c1nnc(Nc2ccccc2F)s1	none
C/C(=N\NC(=S)N1CCC1)c1ccccn1	none (no result: FH mod, GALC G270D act)
C=C1/C(=C/C=C2\CCC[C@]3(C)[C@@H]([C@H](C)/C=C/[C@H](O)C4CC4)CC[C@@H]23)C[C@@H](O)C[C@@H]1O	none (no result: GALC G270D act)
CC(C)Cn1c(/C=C/c2ccc(F)cc2)nc2ccccc21	none
CCOC(=O)c1[nH]c(C)c(CCC(=O)NCc2ccccc2)c1C	none
COc1ccc(C(=O)Nc2ccc(-c3nc4ccccc4[nH]3)cc2)cc1Br	none (no result: FH mod, GALC G270D act)
Cc1ccnc(NC(=S)N2CCCN(c3cccc(C(F)(F)F)c3)CC2)c1	NTMT1 inh inconclusive (no result: FH mod, GALC G270D act) | Sfp qHTS opt 4.7µM | HM489 growth 7.4µM | Sfp gel opt 1.3µM | Sfp inh gel 1.9µM | Sfp inh SAR2 1.6µM | hGST ctr inconclusive | HSD17B4 inh inactive | ALDH1A1 counter 1.7µM
Cc1ccnc(NC(=S)N2CCN(c3cccc(C(F)(F)F)c3)C2)c1	none (no result: FH mod, GALC G270D act) | Sfp qHTS opt inactive | HM489 growth inactive | Sfp gel opt inconclusive | Sfp inh SAR2 0.81µM | HSD17B4 inh inactive | ALDH1A1 counter 22µM
Cc1ccc(Nc2c(-c3ccc(N4CCOCC4)cc3)nc3ncccn23)cc1	none
Cc1cc(C)nc(NC(=S)N2CCN(S(=O)(=O)c3cccc(C(F)(F)F)c3)CC2)c1	NTMT1 inh inconclusive (no result: FH mod, GALC G270D act) | Sfp qHTS opt 2.4µM | HM489 growth inconclusive | Sfp gel opt inactive | Sfp inh SAR2 0.81µM | HSD17B4 inh inactive | ALDH1A1 counter 22µM
Cc1ccc(C)c(N2CCN(C(=O)NCc3noc4ccccc34)CC2)c1	none
Cn1nnc2c(N3CCN(c4cccc(C(F)(F)F)c4)CC3)ncnc21	none
Cc1ccnc(NC(=S)N2CCN(c3cccc(C(F)(F)F)c3)CC2)c1	none (no result: FH mod, GALC G270D act, NTMT1 inh) | Sfp qHTS opt 4.7µM | HM489 growth 12µM | Sfp gel opt 0.32µM! | Sfp inh gel 4.3µM | Sfp inh SAR2 0.65µM | hGST ctr inactive | HSD17B4 inh inactive | ALDH1A1 counter 7.6µM
COc1ccc(OCC(=O)NCC(c2ccc(Cl)cc2)N2CCCCC2)cc1 (stereo unspecified)	NTMT1 inh inconclusive
O=C(CN1C(=O)N/C(=C\c2cccn2-c2cccc(C(=O)O)c2)C1=O)Nc1ccccc1F	none (no result: FH mod, GALC G270D act)
Cc1cc(F)ccc1S(=O)(=O)Nc1cc2c(C(=O)O)c(C)oc2c2ccccc12	FH mod 15.8µM
CCOC(=O)c1ccc(O)c(O)c1	NTMT1 inh inconclusive
CCn1cc2nc(SCc3cccc(C(F)(F)F)c3)n(Cc3ccc(Cl)cc3)c(=O)c2n1	FH mod inconclusive
COc1ccc(N2CCN(C(=O)c3cnc(SC)nc3C)CC2)cc1	none
Cn1ncc(Cl)c1-c1cc(C(=O)N[C@H](CN)Cc2ccc(F)c(F)c2)oc1Cl	none (no result: GALC G270D act)
Cc1cc(C)nc(NC(=S)N2CCN(c3ccc(Cl)cc3Cl)CC2)c1	none (no result: FH mod, GALC G270D act, NTMT1 inh) | Sfp qHTS opt 1.18µM | HM489 growth 8.35µM | Sfp gel opt 3.16µM | Sfp inh gel 3.8µM | Sfp inh SAR2 1.02µM | hGST ctr 2.35µM | HSD17B4 inh inactive | ALDH1A1 counter 17.1µM
Cc1ccnc(NC(=S)N2CCC(Nc3cccc(C(F)(F)F)c3)CC2)c1	none (no result: FH mod, GALC G270D act) | Sfp qHTS opt 1.9µM | HM489 growth 12µM | Sfp gel opt 0.4µM | Sfp inh SAR2 1µM | HSD17B4 inh inactive | ALDH1A1 counter 4.8µM
CN(CCCN1c2ccccc2CCc2ccccc21)CC(=O)c1ccc(Cl)cc1	NTMT1 inh 32µM
CCCOc1ccc(C(=O)Nc2ccc(NC(=O)c3ccccc3)c(C)c2)cc1	none
Cc1ccc(C)c(NC(=O)CN(CCc2ccccc2)S(=O)(=O)c2ccccc2)c1	FH mod inconclusive
Cc1ccc(NC(=O)CN2C(=O)N/C(=C\c3cccn3-c3ccc(C(=O)O)cc3)C2=O)cc1	none (no result: FH mod, GALC G270D act)
